BAZ2B inh: inhibitors of human BAZ2B bromodomain; AID 504333; AlphaScreen BAZ2B-H3K14Ac peptide displacement; Potency, µM (titrated, usually from 114 µM), hits mostly inhibitors; actives 4.4% (n = 360,000); Q9UIF8; note: nearly all actives have a fitted effect of over 60% in size
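AlphaScreen luminescence quantifies BAZ2B engagement of H3K14Ac peptide; the protein and biotinylated peptide are both at 50 nM final, buffer PBS pH 7.4 with 0.01% Tween-20, all steps at room temperature.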
HP1b binding inh: inhibitors of HP1-beta chromodomain binding to methylated histone tails; P83916; AID 540317; Potency, µM (doses to about 114 µM), hits mostly inhibitors; actives 0.56% (n = 390,000); AlphaScreen HP1-beta / biotin-H3K9me3 peptide binding; note: nearly all actives have a fitted effect of over 70% in size
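HP1-beta protein (50 nM final) preincubated 30 min at room temperature with biotinylated H3(1-18)K9me3 peptide (50 nM) in PBS pH 7.4, 0.01% Tween-20, then compound added for 30 min. AlphaScreen streptavidin donor/nickel chelate acceptor beads (10 ug/mL final), 30 min dark, luminescence read.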
G9a block: G9a (human) methyltransferase inhibition. Potency, µM (doses to about 102 µM), actives largely listed as inhibitors. Q96KQ7. AID 504332. actives 8.8% (n = 350,000). G9a H3K9 monomethylation, AlphaScreen, 2 h; note: nearly all actives have a fitted effect of over 75% in size
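Step 1: enzyme (final 20 nM) with compound, 15 min RT. Step 2: substrate peptide 500 nM and SAM 20 uM, 2 h RT. Step 3: anti-H3K9me1 antibody and AlphaScreen beads, 10 min, then plate read.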
GLS inh: glutaminase GLS (human) inhibition. Potency, µM (titrated, usually from 45.5 µM), most hits filed as inhibitors. actives 0.21% (n = 410,000). GLS enzymatic activity, qHTS titration. AID 624170
Target sequence (O94925 whole entry, looked up): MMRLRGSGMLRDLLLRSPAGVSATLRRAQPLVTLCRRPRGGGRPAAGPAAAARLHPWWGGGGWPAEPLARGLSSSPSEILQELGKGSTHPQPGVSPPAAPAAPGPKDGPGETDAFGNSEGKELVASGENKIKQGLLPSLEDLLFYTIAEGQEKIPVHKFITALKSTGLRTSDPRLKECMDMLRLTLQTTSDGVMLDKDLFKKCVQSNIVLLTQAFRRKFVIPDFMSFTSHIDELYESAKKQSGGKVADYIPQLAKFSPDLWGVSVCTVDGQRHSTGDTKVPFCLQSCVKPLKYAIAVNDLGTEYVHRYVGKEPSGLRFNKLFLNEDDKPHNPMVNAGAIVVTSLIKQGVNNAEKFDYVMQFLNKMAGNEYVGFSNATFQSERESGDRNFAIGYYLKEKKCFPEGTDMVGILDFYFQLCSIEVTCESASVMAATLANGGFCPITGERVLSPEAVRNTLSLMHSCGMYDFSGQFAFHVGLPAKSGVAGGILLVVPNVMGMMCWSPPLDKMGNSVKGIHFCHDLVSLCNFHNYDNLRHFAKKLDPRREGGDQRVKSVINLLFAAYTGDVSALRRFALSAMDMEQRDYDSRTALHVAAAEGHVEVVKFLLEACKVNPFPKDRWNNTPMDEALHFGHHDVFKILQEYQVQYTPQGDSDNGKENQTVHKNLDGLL
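Coupled fluorescence readout: glutamate oxidase/HRP/Amplex Red detect glutamate formed by hKGA from L-glutamine (1 mM solution added). Buffer 45 mM KH2PO4 pH 8.2, 0.02% Tween-20; reads at t0 and 30 min RT.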
JMJD2A Tudor: JMJD2A Tudor domain (human) inhibition. AID 504339. O75164. Potency, µM (doses to about 114 µM), usual class: inhibitors. actives 4.4% (n = 390,000). AlphaScreen JMJD2A-Tudor / H3K4me3 peptide binding; note: nearly all actives have a fitted effect of over 50% in size
Each line names hits and unclear results; the compound was inactive in the other large screens; ! = not active in a repeat. Compounds with a hit are over-represented: about 10% of the library has one in this group of screens. Calls come from the whole dose curve; as a rule, active = well fitted curve in the direction sought with a large enough effect; inconclusive = small, poorly fitted or top-dose-only effect, or another doubt; inactive = no such curve, though single readings can be large; an effect the other way counts as inactive or inconclusive.

CC(C)(C)C1CCC(=NNC(=S)NCc2ccccc2)CC1 (centres undefined)	BAZ2B inh inconclusive, G9a block 8.91µM, JMJD2A Tudor inconclusive
CCCCOc1ccc(C(=O)NC)cc1	none
COc1ccccc1C(=O)Nc1nc(N)n(-c2ccccc2)n1	BAZ2B inh inconclusive
COc1ccc(C(=O)N2CCn3c(C)ccc3C2C)cc1 (centres undefined)	G9a block inconclusive
Cc1cccc(C)c1-n1cccc1/C=C1/C(=N)N2C(=NC1=O)SN=C2S(C)(=O)=O	G9a block 31.6µM
CCc1ccccc1NC(=O)Cn1nc(C)n2cccc2c1=O	none
CC1(C(=O)Nc2ccc(Cl)c(Cl)c2)CCN1C(=O)Cc1ccc(-c2ccccc2)cc1 (centres undefined)	none (no result: BAZ2B inh, HP1b binding inh, G9a block, JMJD2A Tudor)
CCc1ccc(/C(C)=N/NC(=O)CNC(=O)/C=C/c2ccco2)cc1	HP1b binding inh 22µM, JMJD2A Tudor 22µM (no result: BAZ2B inh, G9a block)
Cc1ccc(C(=O)CSc2nnc(-c3ccco3)n2CC2CCCO2)cc1 (centres undefined)	G9a block 11µM
Cc1nn(C(C)c2nc(-c3ccccc3)no2)c(C)c1[N+](=O)[O-] (centres undefined)	BAZ2B inh inconclusive
CO[C@@]1(NC(=O)CSC(F)F)C(=O)N2C(C(=O)O)=C(CSc3nnnn3CCO)CO[C@@H]21	none (no result: BAZ2B inh, HP1b binding inh, G9a block, JMJD2A Tudor)
CC(=O)c1sc(Nc2ccccn2)nc1C	BAZ2B inh 50.1µM
CCCCNCCOCCOc1ccc(F)cc1	BAZ2B inh 79µM, HP1b binding inh inconclusive, G9a block 11µM, JMJD2A Tudor 5µM
Clc1ccc(OCCCn2ccnc2)c(Br)c1	BAZ2B inh 32µM, HP1b binding inh 16µM, G9a block 3.5µM, JMJD2A Tudor 5.6µM
N#Cc1c(NC(=O)CCC(=O)O)sc2c1CCCC2	none
CCOC(=O)COc1c(/C=N\O)cc(Cl)cc1OC	none
Cc1nn(CC(=O)Nc2ccccc2C(F)(F)F)c(=O)c2cccn12	BAZ2B inh 22µM!, HP1b binding inh inconclusive, G9a block 3.2µM!, JMJD2A Tudor 8.9µM!
COc1ccc(CCNC(=O)c2cc(Nc3ccccc3)nc3ccccc23)cc1OC	none
CCOC(=O)C1(C(=O)OCC)C(C)CC(=O)N1c1ccccc1OC (centres undefined)	none (no result: BAZ2B inh, HP1b binding inh, G9a block, JMJD2A Tudor)
CCNC(=S)Nc1cc2oc3ccccc3c2cc1OC	G9a block 25.1µM, JMJD2A Tudor inconclusive
O=C(Cc1cccc(NC(=O)C2CCCN(C(=O)C3CCC3)C2)c1)Nc1cccc(C(=O)N2CCCC2)c1 (centres undefined)	none
O=C(Cn1cnc2ccccc2c1=O)NCCC(=O)Nc1ccc(F)cc1	none
O=C(CC1SC2=NCCN2C1=O)Nc1ccc(Cl)cc1 (centres undefined)	none
CSc1ccc(S(=O)(=O)N2CC(=O)Nc3ccccc32)cc1	none
Cc1ccc(NC(=O)CN2CCC(Cc3ccccc3)CC2)cc1S(=O)(=O)N(C)C	BAZ2B inh 40µM, HP1b binding inh inconclusive, G9a block 8.9µM, JMJD2A Tudor 18µM
CN(C)CCNC(=O)c1scc2c1CCCC2	BAZ2B inh inconclusive, JMJD2A Tudor 89.1µM (no result: G9a block)
Cc1ccc(S(=O)(=O)OCC(=O)Nc2ccc(C(=O)O)c(O)c2)cc1	JMJD2A Tudor 20µM (no result: BAZ2B inh, G9a block)
Cc1ccc(-c2nn(-c3ccc(F)cc3F)c3c2cnc2c(F)cccc23)cc1	none
O=C(CSc1nnc(-c2cccs2)o1)NCC1CN(Cc2ccccc2)CCO1 (centres undefined)	BAZ2B inh 56.2µM, G9a block 3.55µM
O=[N+]([O-])c1ccc(Nc2cccc(F)c2)nc1	G9a block 50µM
COc1ccc(N2C(=O)[C@H]3[C@@H](C2=O)C2c4ccccc4C=NN2[C@H]3C(=O)C(C)(C)C)cc1 (some centres undefined)	BAZ2B inh inconclusive (no result: G9a block)
O=C(Nc1ccc(OC(F)F)cc1)Nc1cccc(C(F)(F)F)c1	none
Brc1ccccc1OCCN1CCOCC1	BAZ2B inh inconclusive, HP1b binding inh inconclusive, G9a block 25µM, JMJD2A Tudor 3.2µM
CCCCNc1c([N+](=O)[O-])cc(C)cc1[N+](=O)[O-]	BAZ2B inh 32µM, HP1b binding inh 16µM, G9a block 40µM, JMJD2A Tudor 18µM
Cc1ccc(NC(=O)CN2C(=O)S/C(=C\c3cc(C)n(-c4cccc(C(=O)O)c4)c3C)C2=O)cc1	BAZ2B inh 45µM, JMJD2A Tudor 56µM (no result: G9a block)
Cc1onc(-c2c(Cl)cccc2Cl)c1NC(=O)NNc1ccccc1	G9a block 40µM
COc1ccc(NC(=O)CSc2nnc(Cc3cccn3C)n2-c2ccc(OC)cc2)cc1	BAZ2B inh 50µM, G9a block 45µM
CNC(=S)N/N=C/c1ccc(N(C)C)cc1	GLS inh inconclusive (no result: G9a block)
O=Nc1ccc2oc(=O)ccc2c1	G9a block 2.24µM (no result: BAZ2B inh, HP1b binding inh, GLS inh, JMJD2A Tudor)
Cc1sc(NC(=O)CN(C(=O)c2ccccc2F)C2CCCC2)c(C(N)=O)c1C	none
C=CCOc1ccc(CN(C)CC(=O)Nc2ccc3c(c2)CCC3)cc1	BAZ2B inh 50µM, G9a block 14µM, JMJD2A Tudor 14µM
COc1ccccc1CNC(=O)CCNS(=O)(=O)c1ccc2[nH]c(=O)oc2c1	JMJD2A Tudor 39.8µM
Cc1ccccc1C(=O)NCc1ccc2c(c1)CCN2C(=O)c1ccc(F)cc1	none
CC(=O)Nc1ccc(OCc2cccc(-c3nc4ccccc4c(=O)n3Cc3ccco3)c2)cc1	JMJD2A Tudor 56µM (no result: BAZ2B inh, HP1b binding inh, G9a block, GLS inh)
NN(CCO)C(=S)Nc1ccc(Cl)cc1	BAZ2B inh inconclusive, G9a block 11.2µM
COCCCNC(=O)CCSc1ccc(Cl)cc1	none
CC(=O)c1ccc(C(=O)Nc2sc3c(c2C(N)=O)CCN(Cc2ccccc2)C3)cc1	G9a block inconclusive (no result: HP1b binding inh, GLS inh, JMJD2A Tudor)
COc1cccc(-n2sc3c(c2=S)-c2cc(OC)ccc2NC3(C)C)c1	BAZ2B inh 10µM, HP1b binding inh 5.6µM, G9a block inconclusive, JMJD2A Tudor 11µM
Cc1cc2cc(CN(CCN(C)C)C(=S)NCc3ccco3)c(=O)[nH]c2cc1C	BAZ2B inh 70.8µM, JMJD2A Tudor inconclusive
O=C(c1ccco1)N1CCC(c2nc3c(nnn3Cc3ccc(F)cc3)c(=O)[nH]2)CC1	none
CN(C)c1cc2c3ccccc3n(C)c2cc1N	HP1b binding inh 45µM, GLS inh 11µM, JMJD2A Tudor 32µM (no result: BAZ2B inh, G9a block)
Cc1ccc(-c2nnc3sc(C4COc5ccccc5O4)nn23)cc1 (centres undefined)	none

Screens: PubChem BioAssay, National Center for Advancing Translational Sciences (NCATS)
